Shiga inhibitor: Shiga toxin inhibition. 9.2% of 290,000 active. inhibition, % at 38.7 µM. Vero cells, Shiga toxin protein synthesis inhibition reporter. AID 2315; in the data active = inhibition mostly above about 28%, no sharp cut-off; inactive = mostly below about 43%; also: 0% is about no effect
LmPK inh: inhibitors of Leishmania mexicana pyruvate kinase; purified LmPK, Kinase-Glo ATP luminescence, 1 h; Potency, µM (doses to about 57.5 µM), without a hit: at the highest dose activity change, negative = inhibition, most hits filed as inhibitors; Q27686; 0.37% of 290,000 active; also: potency is read from the fitted curve at half-maximal effect; % is scaled to controls: 0 for no effect and ±100 for the full control effect
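qHTS format; LmPK 0.1 nM; substrates PEP 0.5 mM and ADP 0.1 mM. One-hour room-temperature incubation, then coupled luciferase luminescence; 0.5 nM enzyme wells mark activation.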
Cycloheximide cs: counter-screen hit for Shiga toxin inhibitors, cycloheximide; max response, %; cell reporter, cycloheximide protein synthesis inhibition counterscreen; 12% of 300,000 active; in the data active = max response mostly above about 13%, no sharp cut-off; inactive = mostly below about 14%; also: read at 38.3 µM for the half of the compounds with a filed dose; 0% is about no effect
FBPA Giardia inh: inhibitors of Giardia lamblia fructose-1,6-bisphosphate aldolase; A8B2U2; purified Giardia FBPA; Potency, µM (titrated, usually from 59.6 µM), for inactives: top-dose activity, negative = inhibition, most hits filed as inhibitors; 0.71% of 290,000 active; also: potency is read from the fitted curve at half-maximal effect; % is scaled to controls: 0 for no effect and ±100 for the full control effect; nearly all actives have a fitted effect of over 55% in size
Target sequence (A8B2U2 whole entry, looked up): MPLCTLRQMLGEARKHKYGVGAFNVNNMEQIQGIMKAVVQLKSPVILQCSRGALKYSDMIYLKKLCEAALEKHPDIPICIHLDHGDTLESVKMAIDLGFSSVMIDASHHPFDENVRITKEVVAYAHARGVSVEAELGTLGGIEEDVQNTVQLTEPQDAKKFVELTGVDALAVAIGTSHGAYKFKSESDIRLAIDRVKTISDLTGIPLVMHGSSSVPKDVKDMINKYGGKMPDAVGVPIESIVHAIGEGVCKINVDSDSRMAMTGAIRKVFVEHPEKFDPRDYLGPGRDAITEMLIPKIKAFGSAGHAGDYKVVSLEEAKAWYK
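40 nM FBPA preincubated 10 min at RT with compound (up to 57.5 uM final), then substrate plus GAPDH/TPI/NAD/arsenate coupling and diaphorase/resazurin added. Fluorescence read after 20 min at RT, 525/598 nm.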
TbPYK inhibitor: T. brucei pyruvate kinase inhibition | Q57TT1 | TbPYK enzyme, Kinase-Glo Plus ATP luminescence, 45 min | Potency, µM (top dose mostly 76.8 µM), for the others: at the top dose activity, negative = inhibition, most hits filed as inhibitors | 0.12% of 410,000 active; also: potency is read from the fitted curve at half-maximal effect; % is scaled to controls: 0 for no effect and ±100 for the full control effect; nearly all actives have a fitted effect of over 50% in size
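Assay buffer: 50 mM TEA pH 7.2, 100 mM KCl, 10 mM MgCl2, 0.05% BSA, 0.01% Tween-20. Pyruvate kinase from T. brucei plus substrate met compound, then ADP (130 uM final). Luminescence was read post 45 min RT.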
Sm TGR inh: blocks Schistosoma mansoni thioredoxin glutathione reductase. purified TGR, DTNB reduction, TNB absorbance 405 nm. 3% of 360,000 active. AID 485364. Potency, µM (highest dose often 114 µM), without a hit: at the highest dose activity change, negative = inhibition, hits mostly inhibitors; also: potency is read from the fitted curve at half-maximal effect; % is scaled to controls: 0 for no effect and ±100 for the full control effect; nearly all actives have a fitted effect of over 60% in size
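First, TGR (20 nM dispensed) and NADPH were mixed with compound. Second, a 15 min room-temperature incubation followed. Third, further NADPH and then DTNB were added to start the reaction. Finally, TNB absorbance was monitored kinetically.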
An asterisk follows results filed as active; ? = inconclusive; . = no result shown; [ ] = dose if it differs, or a comment. This excerpt belongs to a sample that is enriched for hits. Unless noted, calls follow the shape of the dose curve; as a rule, active = well fitted curve in the direction sought with a large enough effect; inconclusive = small, poorly fitted or top-dose-only effect, or another doubt; inactive = no such curve, though single readings can be large; an effect the other way counts as inactive or inconclusive.

SMILES | Shiga inhibitor | LmPK inh | Cycloheximide cs | FBPA Giardia inh | TbPYK inhibitor | Sm TGR inh
C[C@H]1Cc2c(COc3ccccc3)nc3c(c2CO1)CN(C(=O)c1cccnc1)CC3 | . | -5%[11.5 µM] | . | 4%[12.9 µM] | . | .
O=C(CC1N=C2c3ccccc3N=C(SCC(=O)Nc3cccc(C(F)(F)F)c3)N2C1=O)NCc1cccs1 (centres undefined) | . | . | . | . | -3% | -8%
Cc1nn2c(=O)cc(COc3ccc(/C=C(\C#N)C(=O)Nc4ccc(F)cc4)cc3)nc2s1 | . | . | . | . | 2% | 9%
Cc1ccc(NC2Sc3ccccc3NC2=O)cc1Cl (centres undefined) | 26 | 6% | 13* | -6% | -2% | -2%
CC(C)c1ccc(NC(=O)c2cccnc2)cc1 | 74 | -6% | 23* | -12% | -4% | -20%
Cc1cc(=O)oc2cc(OCC(=O)NC3CCCCC3)ccc12 | 6 | -7% | 22* | . | -3% | -10%
CN(C)S(=O)(=O)c1cccc(NC(=O)COC(=O)/C=C/c2ccc(Br)o2)c1 | -3 | -2% | 1 | -14% | -12% | 7.1µM*
COCC1CCN(Cc2c(C(=O)N3CCc4ccccc4C3)nc3ccc(Cl)cn23)C1 (centres undefined) | -2 | -4% | -2 | . | 0% | 20µM*
Cc1ccc(S(=O)(=O)c2ccc([N+](=O)[O-])cn2)cc1 | -9 | 2% | -3 | -27% | -2% | 0.1µM*
COc1cccc(NC(=O)CCS(=O)(=O)c2cccs2)c1 | 78* | -2% | 47* | 0% | -8% | -9%
COC(=O)[C@@]1(Cc2ccccc2)[C@H]2c3cc(C(=O)N4CCCC4)n(Cc4ccc(O)c(OC)c4)c3C[C@H]2CN1C(=O)c1ccccc1 | . | . | . | -11% | . | .
O=C(Nc1nnc(CCc2ccccc2)s1)c1ccccc1 | 46* | -5% | 14* | -11% | 1% | 0%
CCOc1cc(N2CCOCC2)c(OCC)cc1NC(=O)c1ccc2ccccc2n1 | 53* | 13% | 28* | ? | -13% | 5%
N#Cc1cc(C#N)c(N2CCN(c3cccc(Cl)n3)CC2)nc1N | 89* | 0% | 67* | 1% | -9% | 10%
CN1CCN(C(=S)NC(=O)/C=C/c2ccccc2)CC1 | 33 | -3% | 19 | -9% | 5% | 3%
COc1ccc2c(c1)CC/C(=C\C=C\c1ccccc1)C2=O | 44* | 3% | 25* | ? | -5% | 45µM*
O=C(O)/C=C\C(=O)Nc1ccccc1C#Cc1ccc(Br)cc1 | 89* | 1% | 56* | -9% | 8% | 45µM*
Cc1ccc(CNC(=O)CCC(=O)N2CC3CCCN3c3ccccc32)cc1 (centres undefined) | . | . | . | . | -5% | -7%
COc1cccc(NC(=O)c2sc3nc4n(c(=O)c3c2C)CCC4)c1 | 69* | 4% | 49* | . | 5% | -4%
Cc1cccc(Nc2nnc(-c3ccc(C)c(S(=O)(=O)NCC4CCCO4)c3)c3ccccc23)c1 (centres undefined) | . | . | . | . | 2% | 7%
O=C(Cc1ccsc1)Nc1ccc(S(=O)(=O)C(F)F)cc1 | 49* | 0% | 23* | -1% | 2% | -4%
CCNc1ncc2nc(C)c(=O)n(C)c2n1 | . | . | . | -5% | . | .
Oc1cccc(Nc2ncnc3c2oc2ccccc23)c1 | 93* | -1% | 50* | -16% | -1% | 6%
Cc1ccc(-c2ccc(/C=N/c3ncn[nH]3)o2)cc1Cl | 26 | 5% | 17* | -10% | -2% | ?
O=C(Nc1ccc(OC(=O)c2cccs2)cc1)c1ccco1 | 54* | ? | 45* | 2% | 0% | -23%
SMILES | Shiga inhibitor | LmPK inh | Cycloheximide cs | FBPA Giardia inh | TbPYK inhibitor | Sm TGR inh
CC[C@H](C)[C@H](NC(=O)CNC(=O)[C@@H](NC(=O)[C@@H](NC(=O)[C@H](Cc1ccc(O)cc1)NC(=O)[C@H](CC(C)C)NC(=O)[C@H](C)NC(=O)[C@H](CCC(N)=O)NC(=O)CNC(=O)[C@@H]1CCCN1C(=O)CNC(=O)[C@H](Cc1ccccc1)NC(=O)[C@H](Cc1cnc[nH]1)NC(=O)[C@@H](NC(=O)CNC(=O)[C@H](CCCNC(=N)N)NC(=O)[C@H](CCCNC(=N)N)NC(=O)[C@@H](NC(=O)[C@H](CC(N)=O)NC(=O)[C@@H](N)CS)[C@@H](C)O)[C@@H](C)CC)[C@@H](C)O)[C@@H](C)O)C(=O)O | -4 | . | -8 | 1% | . | .
Cc1ccc(NCC(=O)N/N=C\c2cccc(O)c2)cc1 | 29 | 2% | 18* | 0% | -2% | .
Cc1cccc(NC(=O)c2oc3ccc(S(=O)(=O)N4CCCCC4)cc3c2C)c1C | . | . | . | . | 6% | -6%
O=C(NCc1cccs1)c1nn(-c2ccccc2F)nc1CO | . | . | . | . | -1% | -2%
COCC1=C(C(=O)OC(C)OC(=O)OC(C)C)N2C(=O)C(NC(=O)/C(=N/OC)c3csc(N)n3)[C@H]2SC1 (some centres undefined) | . | . | . | . | -10% | .
Cc1ccc(Nc2nc(C(=O)N3CCC(C(=O)NC(C)C)CC3)cs2)cc1 | 17 | -10% | 17* | -1% | 0% | 2%
Cc1ccc(CCNC(=O)CS(=O)Cc2nc(-c3ccccc3F)oc2C)cc1 (centres undefined) | -18 | -3% | -5 | 11% | -6% | ?

Screening results (PubChem BioAssay)
